Laboratory results: PubChem BioAssay (NCI)
The panel holds about 83,000 compounds, 20% with a hit somewhere; the sample as a whole holds those more often.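 Each cell line was grown in a 96-well plate and treated with one concentration of compound for 48 hours. Values below 10 were considered active.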 Unmarked numbers belong to inactive results. Calls of active or inactive are those of the source.

What was measured:
Experiment in all cases: NCI-60 one-dose screen, 48 h (100 = growth as untreated, 0 = no growth, -100 = all killed)
Conditions in all cases: 10 µM unless noted
DU-145 prostate = system: DU-145 prostate
K-562 leukemia = system: K-562 leukemia
MALME-3M melanoma = system: MALME-3M melanoma
MDA-MB-231 breast = system: MDA-MB-231 breast
RXF 393 renal = system: RXF 393 renal
SF-268 CNS = system: SF-268 CNS
SF-295 CNS = system: SF-295 CNS
SF-539 CNS = system: SF-539 CNS
UACC-257 melanoma = system: UACC-257 melanoma
M14 melanoma = system: M14 melanoma

Compound | growth (DU-145 prostate) | growth (K-562 leukemia) | growth (MALME-3M melanoma) | growth (MDA-MB-231 breast) | growth (RXF 393 renal) | growth (SF-268 CNS) | growth (SF-295 CNS) | growth (SF-539 CNS) | growth (UACC-257 melanoma) | growth (M14 melanoma)
O=C(Nc1nc(Cl)nc(Nc2ccc(N3CCOCC3=O)cc2)n1)c1ccc(Cl)s1 | 104% | 64.2% | 88.3% | 88.3% | 91.3% | 95.9% | 92.7% | 104% | 72.2% | 90.4%
CCCCCCCCn1ccc2cc(NC(=O)CN=[N+]=[N-])ccc21 | 108% | 93.5% | 109% | 101% | 104% | 97.9% | 100% | 106% | 103% | 109%
COc1cc2c(c(OC)c1OC)CCC(c1cccc(C(=O)Nc3ccc(Br)cc3)c1)O2 (stereo not given) | 71% | 40.4% | 72.3% | 17% | 75% | 76.6% | 56.5% | 76.6% | 75.6% | 70.5%
CSc1nc(-c2ccco2)c(C#N)c(=O)n1C | 106% | 101% | 88.8% | 107% | 112% | 106% | 97.9% | 89.7% | 96.9% | 108%
ClCCn1cnc2c(SCc3ccccc3)ncnc21 | 63.3% | 40.8% | 57.6% | 75.6% | 87.8% | 67.1% | 37.6% | 37.3% | 62.4% | 71.7%
O=C1Nc2ccc(Cl)cc2/C1=C/c1ccc[nH]1 | 83.6% | 100% | 99.1% | 40.7% | 74% | 96.4% | 109% | 88.6% | 118% | 78.4%
COC(=O)/C(CCC=C(C)C)=C1\[C@@H](OC(C)=O)C[C@@]2(C)[C@H]1C/C(=N/O)[C@H]1[C@@]3(C)CC/C(=N\O)[C@@H](C)[C@@H]3CC[C@@]12C | 106% | 83.6% | 119% | 86.5% | 104% | 89.1% | 101% | 89.4% | 118% | 98.6%
CC(C)c1ccc2c(c1)CC[C@H]1[C@](C)(C(=O)OCC#CCN3CCCC3)CCC[C@]21C | 89.3% | 39.8% | 70.8% | 100% | 74% | 89.1% | 97.5% | 77.8% | 82.4% | 82.4%
Nc1cc(-c2ccc(Cl)cc2)nn1-c1nnc(/C=C/c2ccco2)c(=O)[nH]1 | 63.3% | 41.7% | 72.5% | 74.2% | 67.8% | 52.5% | 9.9% (active) | 55.4% | 69.6% | 57.4%
O=C(N/N=C/c1ccc(Cl)cc1)c1ccc(NC(=O)c2ccccn2)cc1 | 60.7% | 61% | 44.9% | 41.4% | 64.7% | 70.5% | 56.4% | 46% | 63.3% | 55.4%
CCN(CC)c1ccc(-c2cc(-c3cc(OC)c(OC)c(OC)c3)nc(N3CCC(O)CC3)c2C#N)cc1 | 1.59% (active) | 2.04% (active) | -49.2% (active) | -58.7% (active) | -13.3% (active) | 0.835% (active) | -62.2% (active) | -44.3% (active) | -47.5% (active) | -56.4% (active)
Fc1cc2[nH]ncc2c2c3c(c(-c4cn[nH]c4C(F)(F)F)nc12)CCCC3 | 5.47% (active) | -34.5% (active) | 10.5% | 7.95% (active) | -56.2% (active) | 0.494% (active) | 5.61% (active) | -66.9% (active) | 2.49% (active) | -2.16% (active)
CCOC(=O)c1ccc[nH]1 | 116% | 88.5% | 87.7% | 126% | 94.1% | 100% | 114% | 91.9% | 90.8% | 96.2%
COCCn1cc(-c2nc(-c3c[nH]c4ncccc34)cs2)c2ccccc21 | 85.5% | 28.5% | 97.8% | 22.5% | 51.6% | 63.9% | 68.8% | 68.4% | 87.3% | 68.6%
NS(=O)(=O)c1ccc(C(=O)N=Nc2c(O)[nH]c3ccc(Cl)cc23)cc1 | 102% | 98.3% | 90.3% | 98.7% | 109% | 91.9% | 98.7% | 96.4% | 103% | 102%
O=C1/C(=C/c2c[nH]c(=O)[nH]c2=O)SC(=S)N1Cc1ccccc1 | 102% | 101% | 97.6% | 101% | 110% | 95.2% | 102% | 96.9% | 104% | 98.8%
C#COc1cccc(Nc2ncnc3cc(NC(=O)[C@H](C)Cl)ccc23)c1 | 20.3% [6.25 µM] | 99.7% [6.25 µM] | 37.5% [6.25 µM] | 19.1% [6.25 µM] | 15.5% [6.25 µM] | 27.7% [6.25 µM] | 1.61% [6.25 µM] (active) | 0.539% [6.25 µM] (active) | 21.2% [6.25 µM] | 11.7% [6.25 µM]
CC1(C)N=C(N)N=C(N)N1c1cc(Cl)ccc1Cl | 6.66% (active) | 71.2% | 125% | 92.6% | 78.7% | 75.1% | 51.5% | 85.8% | 94.7% | 94%
CC(C)n1c2ccc(Br)cc2c2c3c(c4c5ccccc5ccc4c21)C(=O)NC3=O | 84.2% | 76.4% | 105% | 110% | 98.5% | 88.7% | 101% | 91.5% | 113% | 92.7%
CCCCCCCCn1ccc2cc(NC(=O)CN3CCN(c4cc(C)nc(Cl)n4)CC3)ccc21 | 93.8% | 63.1% | 95.3% | 94.8% | 69.2% | 90.3% | 83.7% | 92.8% | 92.8% | 89.4%
O=C(NCCCCCCNC(=O)OCc1ccc2c(Cl)cc(Cl)c(O)c2n1)OCc1ccc2c(Cl)cc(Cl)c(O)c2n1 | -50.4% (active) | 1.59% (active) | -84.5% (active) | -92.7% (active) | -87% (active) | -50.7% (active) | 32.4% | -97.1% (active) | -29.3% (active) | -38.7% (active)
Cn1cc(-c2csc(-c3cn(CCCN4CCOCC4)c4ccc(F)cc34)n2)c2cccnc21 | 80.3% | 0.484% (active) | 87.4% | 25.1% | 36.1% | 66.6% | 11.2% | 57.6% | 78.5% | 46.2%
CC1(/C=C/c2ccc(-c3ccccc3)cc2)CCn2cnc3ncnc(c32)N1O (stereo not given) | 21.4% | 14.9% | 23.3% | 53.9% | 5.19% (active) | 16.6% | 13.3% | 1.19% (active) | 10.7% | -2.25% (active)
COc1ccc(OC)c(Nc2nnc(-c3cc(OC)c(OC)c(OC)c3)o2)c1 | 101% | 95.8% | 88.8% | 88.9% | 110% | 99.6% | 101% | 91.3% | 112% | 101%
N#Cc1c(-c2cccc(Cl)c2)cc(-c2cccnc2)[nH]c1=O | 94.9% | 43.9% | 62.5% | 81.9% | 100% | 79.9% | 75.9% | 71.6% | 68.2% | 54.2%
O=C(NCc1ccc(Cn2c(=O)sn(-c3ccccc3)c2=O)cc1)OCc1ccc2cccc(O)c2n1 | -91.7% (active) | -9.02% (active) | -68.7% (active) | -45.7% (active) | -94.3% (active) | -46.2% (active) | 50.2% | -91.7% (active) | -25% (active) | -64.2% (active)
